Source: PubChem BioAssay (National Center for Advancing Translational Sciences (NCATS))
HPGD block = inhibitors of human 15-hydroxyprostaglandin dehydrogenase (HPGD); P15428; purified HPGD, NADH fluorescence kinetic, PGE2 substrate; Potency, µM, actives largely listed as inhibitors; 150,000 tested, 4.3% active; AID 894
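20 nM HPGD preincubated 15 min at room temperature with compound in 50 mM Tris-HCl pH 8, 0.01% Tween 20. Started with 1 mM NAD+ and 30 uM prostaglandin E2; NADH fluorescence (360/450 nm) read 5 times over 30-s intervals, last minus first.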
Tau ThT inhib = inhibitors of human tau fibril formation, thioflavin T binding | recombinant tau K18 P301L, heparin-induced fibrillization, ThT fluorescence | Potency, µM (top dose mostly 57.4 µM), hits mostly inhibitors | 270,000 tested, 2.1% active; active = well fitted curve in the direction sought with a large enough effect; inconclusive = small, poorly fitted or top-dose-only effect, or another doubt; inactive = no such curve, though single readings can be large; an effect the other way counts as inactive or inconclusive; also: nearly all actives have a fitted effect of over 55% in size
Target sequence (P10636 561-689 P618L limits assumed): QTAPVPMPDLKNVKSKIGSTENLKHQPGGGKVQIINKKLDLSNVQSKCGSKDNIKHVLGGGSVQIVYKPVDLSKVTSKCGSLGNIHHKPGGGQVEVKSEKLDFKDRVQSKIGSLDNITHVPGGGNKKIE
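Tau K18 P301L fragment (15 uM unlabeled plus 0.24 uM Alexa 594-labeled) in 100 mM sodium acetate pH 7 with compound, fibrillization induced by 20 uM heparin for 6 hr at 37 C. Thioflavin T (30 uM) added, fluorescence read after 1 hr (ex 450, em 510 nm).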
Tau fluor cs = counter-screen for tau fibril formation inhibitors. tau K18 P301L Alexa594 fluorescence, heparin fibrillization. Potency, µM (top dose mostly 57.7 µM). 280,000 tested, 0.93% active; active = well fitted curve in the direction sought with a large enough effect; inconclusive = small, poorly fitted or top-dose-only effect, or another doubt; inactive = no such curve, though single readings can be large; an effect the other way counts as inactive or inconclusive; also: nearly all actives have a fitted effect of over 55% in size
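Human tau K18 P301L (15 uM unlabeled, 0.24 uM Alexa 594-labeled) in 100 mM sodium acetate pH 7 with 20 uM heparin, 6 hr at 37 C. ThT 30 uM added, 1 hr ambient; Alexa 594 FP and total fluorescence read at 555/632 nm.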
ALDH1A1 inh = inhibitors of human aldehyde dehydrogenase 1A1; P00352; Purified ALDH1A1, NADH fluorescence, propionaldehyde substrate; Potency, µM (highest dose often 75.3 µM), actives largely listed as inhibitors; 220,000 tested, 7.3% active
Target sequence (P00352 whole entry, looked up): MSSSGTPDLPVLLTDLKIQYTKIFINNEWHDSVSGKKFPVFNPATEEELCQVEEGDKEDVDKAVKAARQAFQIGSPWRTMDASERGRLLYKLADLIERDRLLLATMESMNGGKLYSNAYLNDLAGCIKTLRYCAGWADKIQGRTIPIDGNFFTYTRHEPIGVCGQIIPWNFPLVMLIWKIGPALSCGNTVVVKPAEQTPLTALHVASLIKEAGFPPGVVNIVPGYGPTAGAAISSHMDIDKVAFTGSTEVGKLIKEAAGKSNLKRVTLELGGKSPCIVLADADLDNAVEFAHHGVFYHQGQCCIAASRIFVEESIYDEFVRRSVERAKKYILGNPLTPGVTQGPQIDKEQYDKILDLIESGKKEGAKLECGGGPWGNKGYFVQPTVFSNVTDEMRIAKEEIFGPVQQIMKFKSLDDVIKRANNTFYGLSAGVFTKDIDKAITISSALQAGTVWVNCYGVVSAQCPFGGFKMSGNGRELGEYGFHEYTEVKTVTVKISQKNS
Tau fibril FP = inhibitors of human tau fibril formation; P10636; K18 P301L tau heparin fibrillization, Alexa594 FP, 6 h; Potency, µM (series often up to 57.7 µM), usual class: inhibitors; 280,000 tested, 0.39% active; AID 1468; active = well fitted curve in the direction sought with a large enough effect; inconclusive = small, poorly fitted or top-dose-only effect, or another doubt; inactive = no such curve, though single readings can be large; an effect the other way counts as inactive or inconclusive; also: nearly all actives have a fitted effect of over 55% in size
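FP of Alexa 594-tau after heparin (20 uM) induction. Substrate: human K18 P301L, 15 uM unlabeled, 0.24 uM labeled. Buffer 100 mM sodium acetate pH 7. 6 hr, 37 C.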
JMJD2E inh = blocks human JMJD2E demethylase activity | Potency, µM (titrated, usually from 57.1 µM), usual class: inhibitors | JMJD2E catalytic domain, FDH-coupled NADH fluorescence (FDH is formaldehyde dehydrogenase) | B2RXH2 | 230,000 tested, 1.6% active | AID 2147; also: nearly all actives have a fitted effect of over 50% in size
Each line names hits and unclear results; the compound was inactive in the other large screens; [ ] = remark or other dose. Hits are enriched below; roughly 9.9% of the tested compounds scored in any of these assays. Unless noted, calls follow the shape of the dose curve; as a rule, active = well fitted inhibition curve with a large enough effect (not every such curve was filed as active); inconclusive = small, poorly fitted or top-dose-only effect, or another doubt; inactive = no such curve, though single readings can be large or run the other way.

CCOC(=O)C1=C(N)Oc2c(c(=O)[nH]c3ccccc23)C1c1ccccc1 (stereo not given)	JMJD2E inh inconclusive
COc1cc(/C=C2/CC/C(=C/c3ccc(O)c(OC)c3)C2=O)ccc1O	Tau ThT inhib 0.89µM, Tau fibril FP inconclusive, JMJD2E inh 11µM (no result: HPGD block, ALDH1A1 inh)
O=S(=O)(c1ccccc1)c1nc(-c2ccccc2)oc1N1CCCCC1	HPGD block inconclusive, Tau ThT inhib inconclusive, ALDH1A1 inh 0.45µM
C=CCNC(=O)CSc1nnc(-c2ccccn2)n1Cc1ccccc1	ALDH1A1 inh 35µM (no result: HPGD block)
O=C(N/C(=C\c1cccc([N+](=O)[O-])c1)C(=O)N(CCO)CCO)c1ccco1	none (no result: HPGD block)
Cc1cc(C(=O)N/N=C/c2ccc(N(C)C)cc2)c2ccccc2n1	Tau ThT inhib inconclusive, ALDH1A1 inh 35µM (no result: HPGD block)
Cc1ccccc1OCC(=O)Nc1ccc(Cc2ccncc2)cc1	HPGD block 18µM, ALDH1A1 inh inconclusive
COc1ccc(-c2nn(C)c(=O)c3ccccc23)cc1CNC(=O)NC1CCCCC1	ALDH1A1 inh inconclusive, JMJD2E inh inconclusive (no result: HPGD block)
COc1ccccc1NC(=O)Cn1c(=O)n(Cc2cccs2)c(=O)c2cccnc21	none (no result: HPGD block, ALDH1A1 inh, JMJD2E inh)
COc1ccc(N=Nc2nc3cc(Br)c(Br)cc3n2C)c(OC)c1	HPGD block 7.94µM
CC(C(=O)Nc1ccc(C(=O)O)cc1)N1C(=O)c2ccccc2C1=O (stereo not given)	none
O=C1CCCN1CCC1CCN(C2CC(=O)N(c3ccc(Cl)cc3)C2=O)CC1 (stereo not given)	ALDH1A1 inh 20µM
COc1cc(S(=O)(=O)N(Cc2ccc(C)cc2)Cc2ccco2)ccc1-n1cnnn1	ALDH1A1 inh 13µM
Cn1ccnc1C(=O)c1cccc([N+](=O)[O-])c1	none
O=S(=O)(c1ccccc1)c1cccc(S(=O)(=O)N2CCCCC2)c1	ALDH1A1 inh 2.2µM
Cc1ccc(S(=O)(=O)/C(C#N)=C/c2c(N3CC(C)OC(C)C3)nc3ccccn3c2=O)cc1 (stereo not given)	HPGD block 14µM, Tau fluor cs inconclusive
COc1ccc(OC)c(Nc2nc(=O)c3cccnc3s2)c1	Tau ThT inhib inconclusive, ALDH1A1 inh 2µM, Tau fibril FP inconclusive (no result: HPGD block)
Cc1cccc(-n2c(O)c(C=NC3CCS(=O)(=O)C3)c3ccccc3c2=O)c1C (stereo not given)	none (no result: HPGD block, ALDH1A1 inh)
COc1ccc(/C=C2/NC(=O)N(Cc3ccccc3F)C2=O)cc1OC	ALDH1A1 inh inconclusive, JMJD2E inh inconclusive (no result: HPGD block)
CCOc1ccc(Nc2nc3cc(Cl)c(Cl)cc3nc2-n2nc(C)cc2C)cc1	none (no result: HPGD block, ALDH1A1 inh, JMJD2E inh)
CCc1cc(C(C)=O)c(O)cc1OCCCCCC(C)(C)c1nn[nH]n1	HPGD block 20µM, ALDH1A1 inh inconclusive
CCN1C(=O)NC2=C(C(=O)c3ccccc32)C1c1ccccc1F (stereo not given)	Tau ThT inhib inconclusive, ALDH1A1 inh 0.32µM
CC(=O)N1CCC2(CCCN(C(=O)Nc3cccc(F)c3)C2)CC1	none (no result: Tau ThT inhib, Tau fluor cs, Tau fibril FP, JMJD2E inh)
COc1ccc(NS(=O)(=O)c2ccc3nc(COc4ccc(Cl)c(C)c4)[nH]c3c2)cc1	Tau fluor cs inconclusive, Tau fibril FP inconclusive (no result: HPGD block)
CCOC(=O)C(=CNc1ccc(NC2=NCC(C)S2)cc1)C(=O)OCC (stereo not given)	HPGD block 14µM
O=c1[nH][nH]c(C(F)(F)F)c1C=NCc1cccs1	Tau fibril FP inconclusive (no result: HPGD block)
CSCCC(NC(=O)c1ccccc1Br)C(=O)Nc1ccc(C)cc1 (stereo not given)	none
COc1ccc(-c2nc3ccccc3c(=O)n2CCCn2ccnc2)cc1	ALDH1A1 inh 14.1µM
Cc1ccc2c(CC(=O)Nc3cccc(Cl)c3C)coc2c1	none (no result: HPGD block, ALDH1A1 inh, JMJD2E inh)
CC(C)N(Cc1ccccc1)C(=O)COC(=O)/C=C/c1cnc2ccccc2n1	Tau ThT inhib inconclusive, ALDH1A1 inh 15.8µM (no result: HPGD block)
O=C(/C(=C/O)N=Nc1ccc(Cl)cc1)c1ccncc1	Tau ThT inhib 20µM, ALDH1A1 inh 10µM
O=C(Nc1ccc(N2CCCC2)c(Cl)c1)c1ccc([N+](=O)[O-])o1	Tau ThT inhib 8.9µM, Tau fluor cs 14µM[quencher], ALDH1A1 inh 3.5µM (no result: HPGD block)
COc1cc(/C=C(\C#N)C(=O)c2ccc(O)c(O)c2)cc(I)c1O	HPGD block 18µM, Tau ThT inhib 8.9µM, Tau fluor cs inconclusive, ALDH1A1 inh inconclusive, JMJD2E inh 10µM
CCc1cc(-c2[nH]ncc2-c2nc3ccccc3n2C)c(O)cc1O	Tau ThT inhib inconclusive, Tau fluor cs inconclusive, JMJD2E inh inconclusive (no result: HPGD block, ALDH1A1 inh)
CCOc1cc(/C=N\NC(=O)Cc2ccccc2)ccc1OCC(=O)Nc1ccc(C)c(C)c1	none
CCOc1cc(C(=O)OCc2cc(=O)n3c(C)csc3n2)cc(OCC)c1OCC	none (no result: HPGD block, ALDH1A1 inh, JMJD2E inh)
CN(C)c1ccc(C(CNC(=O)c2ccc(C#N)cc2)c2c[nH]c3ccccc23)cc1 (stereo not given)	Tau ThT inhib inconclusive, Tau fluor cs 14µM[quencher], ALDH1A1 inh 14µM, Tau fibril FP inconclusive
CC1CCN(c2c(NCc3ccc(C(=O)N4CCc5ccccc54)cc3)c(=O)c2=O)CC1	HPGD block 18µM, ALDH1A1 inh inconclusive
Oc1ccc(Cl)cc1-c1cc(-c2ccco2)[nH]n1	HPGD block 25µM, Tau fluor cs inconclusive, ALDH1A1 inh inconclusive, Tau fibril FP inconclusive
COCc1cc(=O)[nH]c(Nc2nc(C)c3ccccc3n2)n1	Tau ThT inhib inconclusive, ALDH1A1 inh 20µM
CCc1nnc(NS(=O)(=O)c2ccc(NC(=S)NC(=O)/C=C/c3ccc(C(C)C)cc3)cc2)s1	HPGD block 25µM, Tau ThT inhib inconclusive
O=[N+]([O-])c1cccc(P(=O)(O)c2cccc([N+](=O)[O-])c2)c1	none (no result: HPGD block, ALDH1A1 inh)
